# Some of the results follow. The hit rate among all sequences tested is not known here.
# B1: HC263 (peptide)
# chain: CANDCPNSSIAGNASASA
# B2: FS-1888 (peptide)
# chain: CAREKRKNRTAGNASASA
# B3: FS-2727 (peptide)
# chain: CARNKREDRTAGNASASA
# B4: FS-1757 (peptide)
# chain: CARNKRESGKAGNASASA
# B5: FS-3119 (peptide)
# chain: CARVLRENGKAGNASASA
# B6: FS-2914 (peptide)
# chain: CAREKKVTRTAGNASASA
# B7: HC1133 (peptide)
# chain: CATAILSSLTAGNASASA
# B8: HC333 (peptide)
# chain: CALDMIAGAHAGNASASA
# B9: HC89 (peptide)
# chain: CAVVCHSMSYAGNASASA
# B10: HC1153 (peptide)
# chain: CACEVLSDFKAGNASASA
# B11: FS-466 (peptide)
# chain: CANGFRHARNAGNASASA
# B12: FS-984 (peptide)
# chain: CADNKRMARNAGNASASA
# B13: FS-475 (peptide)
# chain: CAPNSRLARNAGNASASA
# B14: FS-211 (peptide)
# chain: CAAASRLARGAGNASASA
# B15: HC1438 (peptide)
# chain: CADTTIMAKNAGNASASA
# B16: FS-2317 (peptide)
# chain: CARVKRDLVLAGNASASA
# B17: FS-2618 (peptide)
# chain: CARVKRVLMGAGNASASA
# B18: FS-3136 (peptide)
# chain: CASKKRSNGLAGNASASA
# B19: FS-1977 (peptide)
# chain: CARVKRSLGEAGNASASA
# B20: FS-2726 (peptide)
# chain: CARNKKDVNLAGNASASA
# B21: FS-2916 (peptide)
# chain: CARELRQLMEAGNASASA
# B22: HC974 (peptide)
# chain: CARLGAVQNEAGNASASA
# B23: HC257 (peptide)
# chain: CAQVRNSTGLAGNASASA
# B24: FS-2045 (peptide)
# chain: CARLYRSLGEAGNASASA
# B25: FS-2387 (peptide)
# chain: CARVKRSPGLAGNASASA
# B26: HC1150 (peptide)
# chain: CADIWDWICEAGNASASA
# B27: HC146 (peptide)
# chain: CAEVVTFTWVAGNASASA
# B28: HC1466 (peptide)
# chain: CAYGFQYSPGAGNASASA
# B29: HC2386 (peptide)
# chain: CAEVPCHRMSAGNASASA
# B30: HC197 (peptide)
# chain: CAGRTWAQPGAGNASASA
# B31: HC1855 (peptide)
# chain: CATHPCSGSWAGNASASA
# B32: FS-1830 (peptide)
# chain: CARLRRSLGEAGNASASA
# B33: FS-2241 (peptide)
# chain: CARTPRAVRPAGNASASA
# B34: FS-1720 (peptide)
# chain: CARIGRAVRPAGNASASA
# B35: FS-1518 (peptide)
# chain: CADSSRSVRPAGNASASA
# B36: FS-3244 (peptide)
# chain: CAREKKSASWAGNASASA
# B37: HC2121 (peptide)
# chain: CANDVVCCSMAGNASASA
# B38: HC1804 (peptide)
# chain: CADIMEECSQAGNASASA
# B39: HC1670 (peptide)
# chain: CAVEECSQHLAGNASASA
# B40: HC2125 (peptide)
# chain: CAELVVCCSMAGNASASA
# B41: FS-891 (peptide)
# chain: CAVLHRRRRYAGNASASA
# B42: HC2073 (peptide)
# chain: CAVVCCSMRYAGNASASA
# B43: HC2034 (peptide)
# chain: CAVVKCSMSYAGNASASA
# B44: FS-1350 (peptide)
# chain: CAKRWRRRRYAGNASASA
# B45: FS-966 (peptide)
# chain: CAVLARMMRPAGNASASA
# B46: HC239 (peptide)
# chain: CAVLEDGVNYAGNASASA
# B47: FS-797 (peptide)
# chain: CAHRSRDGRYAGNASASA
# B48: FS-314 (peptide)
# chain: CAVVKRPRRYAGNASASA
# B49: FS-1652 (peptide)
# chain: CARMIRRRRYAGNASASA
# B50: FS-3000 (peptide)
# chain: CARMIRTNEAAGNASASA
# Molecular target: furin, P09958
# Sequence (P09958 whole entry): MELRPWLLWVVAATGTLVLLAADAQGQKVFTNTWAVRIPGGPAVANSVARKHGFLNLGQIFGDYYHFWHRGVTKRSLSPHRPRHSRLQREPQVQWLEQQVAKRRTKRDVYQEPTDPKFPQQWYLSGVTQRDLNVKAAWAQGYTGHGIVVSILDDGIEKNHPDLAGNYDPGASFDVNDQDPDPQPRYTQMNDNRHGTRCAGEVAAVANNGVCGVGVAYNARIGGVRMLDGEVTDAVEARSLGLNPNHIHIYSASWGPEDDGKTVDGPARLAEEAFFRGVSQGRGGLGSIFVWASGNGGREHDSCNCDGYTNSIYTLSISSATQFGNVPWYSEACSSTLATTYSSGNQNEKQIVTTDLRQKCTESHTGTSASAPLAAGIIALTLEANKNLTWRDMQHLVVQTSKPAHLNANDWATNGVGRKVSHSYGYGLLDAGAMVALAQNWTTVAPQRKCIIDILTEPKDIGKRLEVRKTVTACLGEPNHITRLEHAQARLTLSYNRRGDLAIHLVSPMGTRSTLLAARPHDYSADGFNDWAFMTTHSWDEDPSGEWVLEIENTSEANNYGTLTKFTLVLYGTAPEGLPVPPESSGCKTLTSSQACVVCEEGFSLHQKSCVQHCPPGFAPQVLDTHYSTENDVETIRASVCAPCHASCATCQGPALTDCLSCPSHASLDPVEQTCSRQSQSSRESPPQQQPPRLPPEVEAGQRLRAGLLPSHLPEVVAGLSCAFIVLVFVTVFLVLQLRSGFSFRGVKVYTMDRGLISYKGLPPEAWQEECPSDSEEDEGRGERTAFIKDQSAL
# Test: furin cleavage Z-score vs untreated control; higher = more cleavage, active = 3.5 or more, inactive = 1 or less, 8 variable residues between constant flanks
# Summary of the method: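 To give the cleavage Z-score, log read counts were set against furin-free reactions, lowess-adjusted and scaled by median absolute deviation. These counts came from PCR adapter-tagged, sequenced DNA released when purified furin cut 8-mer peptides fused to a cDNA oligonucleotide and held on magnetic beads by their N-terminus. Digests were 0.01 ml, 1:10 enzyme:substrate, in 50 mM HEPES pH 7.5 with CaCl2 and NaCl, for 7.5, 15 or 30 min.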
Sequence,furin cleavage Z-score (7.5 min),furin cleavage Z-score (15 min),furin cleavage Z-score (30 min)
B1,0.567 (inactive),0.0331 (inactive),-0.164 (inactive)
B2,0.751 (inactive),1.62,-0.32 (inactive)
B3,11.9 (active),12.6 (active),8.05 (active)
B4,8.44 (active),9.42 (active),7.75 (active)
B5,0.679 (inactive),-0.235 (inactive),0.807 (inactive)
B6,-1.91 (inactive),-0.133 (inactive),0.367 (inactive)
B7,-0.0959 (inactive),1.64,1.05
B8,-0.265 (inactive),-1.79 (inactive),0.6 (inactive)
B9,-0.697 (inactive),-0.997 (inactive),-0.52 (inactive)
B10,-1.16 (inactive),-1.03 (inactive),0.3 (inactive)
B11,-0.528 (inactive),-0.454 (inactive),-0.259 (inactive)
B12,5.12 (active),6.32 (active),6.33 (active)
B13,6.58 (active),6.13 (active),6.41 (active)
B14,0.553 (inactive),1.11,0.636 (inactive)
B15,1.51,-0.0215 (inactive),0.93 (inactive)
B16,8.24 (active),11 (active),9.42 (active)
B17,-0.934 (inactive),-0.615 (inactive),-0.629 (inactive)
B18,-1.83 (inactive),0.376 (inactive),2.11
B19,10.7 (active),12.6 (active),9.34 (active)
B20,0.881 (inactive),0.588 (inactive),0.399 (inactive)
B21,0.168 (inactive),-0.988 (inactive),-1.36 (inactive)
B22,-1.44 (inactive),-1.09 (inactive),-2.56 (inactive)
B23,-0.176 (inactive),1.49,0.103 (inactive)
B24,1.86,4.55 (active),4.61 (active)
B25,10.4 (active),10.3 (active),9.1 (active)

Sequence,furin cleavage Z-score (7.5 min),furin cleavage Z-score (15 min),furin cleavage Z-score (30 min)
B26,-0.513 (inactive),-0.19 (inactive),-1.62 (inactive)
B27,-0.177 (inactive),-1.31 (inactive),-0.383 (inactive)
B28,-1.04 (inactive),0.304 (inactive),-1.02 (inactive)
B29,0.401 (inactive),1.85,-1.19 (inactive)
B30,0.399 (inactive),0.197 (inactive),-2.32 (inactive)
B31,-0.725 (inactive),0.134 (inactive),-0.569 (inactive)
B32,4.48 (active),6.54 (active),5.36 (active)
B33,4.95 (active),5.05 (active),7.16 (active)
B34,6.17 (active),6.97 (active),7.91 (active)
B35,-1.18 (inactive),-0.293 (inactive),0.507 (inactive)
B36,-1.37 (inactive),-1 (inactive),0.389 (inactive)
B37,0.854 (inactive),0.345 (inactive),0.79 (inactive)
B38,-0.826 (inactive),-1.93 (inactive),0.332 (inactive)
B39,0.23 (inactive),0.997 (inactive),-0.342 (inactive)
B40,-0.0192 (inactive),-0.743 (inactive),-0.249 (inactive)
B41,9.61 (active),10.5 (active),9.16 (active)
B42,0.763 (inactive),0.207 (inactive),0.313 (inactive)
B43,0.0381 (inactive),0.000409 (inactive),0.298 (inactive)
B44,10.3 (active),12 (active),9.1 (active)
B45,-0.155 (inactive),0.612 (inactive),-0.556 (inactive)
B46,-0.545 (inactive),-2.21 (inactive),0.0229 (inactive)
B47,0.199 (inactive),1.41,0.834 (inactive)
B48,9.96 (active),10.8 (active),10 (active)
B49,10.9 (active),13.2 (active),9.13 (active)
B50,0.282 (inactive),0.0077 (inactive),0.743 (inactive)
